According to PubChem BioAssay (EPA / NIEHS):
Results filed as inconclusive are left out. Activity calls are given as the source filed them. How the source made its calls, unless noted: active means hit-call score of the fitted dose curve at least 0.9, where 1 is the maximum; inconclusive means response in the unintended direction; inactive means score below 0.9.

How the values were obtained:
[1] = target: AR (gene 367) (UniProt P10275); assay: ACEA_AR_antagonist_80hr: ACEA Biosciences xCELLigence Real-Time Cell Analysis on Androgen Receptor Antagonism for Proliferation (AID 2283787);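 further: 22Rv1 human prostate cancer cells with growth followed by electrical impedance; hits lower the impedance growth signal relative to DMSO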
Procedure, shortened: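 Growth-kinetic antagonist readout in 22Rv1 cells, taken 80 h after continuous compound exposure. Activity fitted as signal loss relative to DMSO negative control.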

[2] = target: Nucleoli Translocation, AR (gene 367) (UniProt P10275); assay: UPITT_HCI_U2OS_AR_TIF2_Nucleoli_Antagonist: University of Pittsburgh U2OS Androgen Receptor-Transcriptional Intermediary Factor 2 (AR-TIF2) Antagonism High Content Imaging Assay for Nucleoli Translocation (AID 2283997)
Procedure, shortened: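 Measured quantity was AR-RFP fluorescence localized to nucleoli in engineered U2OS cells also bearing TIF2-GFP, acquired on automated high-content imagers. Primary testing used 20 uM compound; actives were confirmed in triplicate wells.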

[3] = target: Ratio of Nucleoli Translocation and Cytoplasm, AR (gene 367) (UniProt P10275); assay: UPITT_HCI_U2OS_AR_TIF2_Nucleoli_Cytoplasm_Ratio_Antagonist: University of Pittsburgh U2OS Androgen Receptor-Transcriptional Intermediary Factor 2 (AR-TIF2) Antagonism High Content Imaging Assay for Ratio of Nucleoli Translocation and Cytoplasm (AID 2283999);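 further: antagonists lower the DHT-driven ratio of nucleolar to cytoplasmic red signal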
Procedure, shortened: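 High-content imaging quantifies the red nucleolar:cytoplasmic fluorescence ratio in U2OS cells with AR-RFP and TIF2-GFP. Final concentrations are 20 uM (screen) or 0.195–50 uM (dose response), analysed against DHT as baseline.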

[4] = target: rat Peripheral-type Benzodiazepine Receptor (PBR), Tspo (gene 24230) (UniProt P16257); assay: NVS_MP_rPBR: NovaScreen (NVS) Membrane Protein Assay for rat Peripheral-type Benzodiazepine Receptor (PBR) (AID 2283335)
Chain of rat Peripheral-type Benzodiazepine Receptor (PBR), Tspo (gene 24230) (P16257 whole entry, looked up): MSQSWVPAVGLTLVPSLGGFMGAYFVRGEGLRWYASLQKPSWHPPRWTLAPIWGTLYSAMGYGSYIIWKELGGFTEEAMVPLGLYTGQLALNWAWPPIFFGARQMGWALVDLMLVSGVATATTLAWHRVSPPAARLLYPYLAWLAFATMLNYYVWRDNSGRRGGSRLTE
Procedure, shortened: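 Radioligand displacement, rat kidney membrane prep, 1 h exposure, filter-based scintillation read; DMSO baseline, loss-of-signal scored. Primary screen at 25 uM in duplicate, actives followed up in concentration series.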

[5] = target: Retinoic acid receptor alpha (Homo sapiens) (UniProt P10276); assay: NVS_NR_hRARa_Agonist: NovaScreen (NVS) Nuclear Receptor Binding Assay for human Retinoic Acid Alpha Receptor Agonism (RAR) (AID 2283361)
Chain of Retinoic acid receptor alpha (Homo sapiens) (P10276 whole entry, looked up): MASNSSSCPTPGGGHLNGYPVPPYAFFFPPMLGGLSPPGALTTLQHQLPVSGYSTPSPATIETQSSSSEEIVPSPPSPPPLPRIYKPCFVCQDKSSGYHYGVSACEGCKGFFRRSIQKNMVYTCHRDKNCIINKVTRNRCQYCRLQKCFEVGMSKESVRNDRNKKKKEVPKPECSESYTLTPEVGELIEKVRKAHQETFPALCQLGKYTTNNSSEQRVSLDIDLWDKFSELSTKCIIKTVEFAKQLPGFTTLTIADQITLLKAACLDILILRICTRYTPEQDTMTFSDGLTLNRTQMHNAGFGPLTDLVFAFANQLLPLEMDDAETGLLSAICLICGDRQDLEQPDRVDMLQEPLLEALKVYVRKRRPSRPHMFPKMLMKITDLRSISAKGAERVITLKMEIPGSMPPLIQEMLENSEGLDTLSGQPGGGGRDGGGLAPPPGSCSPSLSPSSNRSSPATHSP
Procedure, shortened: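 Readout is time-resolved fluorescence resonance energy transfer after a 2 h exposure of cell-free extracted receptor protein. Initial testing used 25 uM in duplicate, with concentration-response follow-up for active chemicals.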

[6] = target: human Peripheral-type Benzodiazepine Receptor (PBR), TSPO (gene 706) (UniProt P30536); assay: NVS_MP_hPBR: NovaScreen (NVS) Membrane Protein Assay for human Peripheral-type Benzodiazepine Receptor (PBR) (AID 2283331);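 further: hits reduce radioligand binding relative to DMSO baseline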
Chain of human Peripheral-type Benzodiazepine Receptor (PBR), TSPO (gene 706) (P30536 whole entry, looked up): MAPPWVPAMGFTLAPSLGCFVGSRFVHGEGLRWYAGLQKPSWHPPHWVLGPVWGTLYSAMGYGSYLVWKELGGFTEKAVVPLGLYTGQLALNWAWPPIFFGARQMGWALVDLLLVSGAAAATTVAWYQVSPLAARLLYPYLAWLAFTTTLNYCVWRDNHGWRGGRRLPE
Procedure, shortened: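 Scintillation counts of filter-bound radioligand served as read-out after 1 h chemical dosing of human colonic membrane preparations. Activity was scored as signal loss against DMSO; initial duplicates at 25 uM, confirmatory concentration series afterward.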

[7] = system: SERPINA7 (gene 6906); assay: CCTE_GLTED_hTBG: CCTE's human Thyroxine-binding Globulin (TBG) Inhibition Assay, Great Lakes Toxicology and Ecology Division (GLTED) Lab (AID 2284343);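 further: active chemicals lower fluorescence versus DMSO baseline by displacing probe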
Procedure, shortened: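 Measures how far test chemicals displace ANSA bound to purified human TBG. The read-out is fluorescence at 380 nm excitation and 475 nm emission, taken after 2 h of incubation.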

[8] = target: bovine Estrogen Receptor (ER), ESR1 (gene 407238) (UniProt P49884); assay: NVS_NR_bER: NovaScreen (NVS) Nuclear Receptor Binding Assay for bovine Estrogen Receptor (ER) (AID 2283345);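 further: actives lower the bound radioligand count which means they displace the ER ligand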
Chain of bovine Estrogen Receptor (ER), ESR1 (gene 407238) (P49884 whole entry, looked up): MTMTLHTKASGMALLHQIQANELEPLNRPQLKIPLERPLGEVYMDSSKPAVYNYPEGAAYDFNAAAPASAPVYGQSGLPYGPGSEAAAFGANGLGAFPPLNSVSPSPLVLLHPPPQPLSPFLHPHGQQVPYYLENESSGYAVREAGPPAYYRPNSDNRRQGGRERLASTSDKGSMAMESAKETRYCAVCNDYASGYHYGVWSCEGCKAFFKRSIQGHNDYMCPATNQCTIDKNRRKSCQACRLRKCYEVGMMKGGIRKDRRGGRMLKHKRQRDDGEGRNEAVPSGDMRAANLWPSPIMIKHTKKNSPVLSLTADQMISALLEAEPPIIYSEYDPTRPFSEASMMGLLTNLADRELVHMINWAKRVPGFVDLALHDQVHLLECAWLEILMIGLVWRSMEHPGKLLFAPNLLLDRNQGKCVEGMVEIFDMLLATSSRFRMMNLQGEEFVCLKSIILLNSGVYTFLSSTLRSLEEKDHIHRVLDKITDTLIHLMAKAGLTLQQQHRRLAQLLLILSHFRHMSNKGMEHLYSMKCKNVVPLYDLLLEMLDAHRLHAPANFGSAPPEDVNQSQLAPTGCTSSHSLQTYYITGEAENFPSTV
Procedure, shortened: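 Cell-free radioligand binding with receptor from bovine uterine membranes, read by scintillation counting 18 h after dosing. Loss of specific binding was scored against DMSO; primary screen at 25 uM in duplicate, actives then run as concentration series.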

[9] = target: Estrogen receptor (Homo sapiens) (UniProt P03372); assay: NVS_NR_hER: NovaScreen (NVS) Nuclear Receptor Binding Assay for human Estrogen Receptor (ER) (AID 2283348)
Chain of Estrogen receptor (Homo sapiens) (P03372 whole entry, looked up): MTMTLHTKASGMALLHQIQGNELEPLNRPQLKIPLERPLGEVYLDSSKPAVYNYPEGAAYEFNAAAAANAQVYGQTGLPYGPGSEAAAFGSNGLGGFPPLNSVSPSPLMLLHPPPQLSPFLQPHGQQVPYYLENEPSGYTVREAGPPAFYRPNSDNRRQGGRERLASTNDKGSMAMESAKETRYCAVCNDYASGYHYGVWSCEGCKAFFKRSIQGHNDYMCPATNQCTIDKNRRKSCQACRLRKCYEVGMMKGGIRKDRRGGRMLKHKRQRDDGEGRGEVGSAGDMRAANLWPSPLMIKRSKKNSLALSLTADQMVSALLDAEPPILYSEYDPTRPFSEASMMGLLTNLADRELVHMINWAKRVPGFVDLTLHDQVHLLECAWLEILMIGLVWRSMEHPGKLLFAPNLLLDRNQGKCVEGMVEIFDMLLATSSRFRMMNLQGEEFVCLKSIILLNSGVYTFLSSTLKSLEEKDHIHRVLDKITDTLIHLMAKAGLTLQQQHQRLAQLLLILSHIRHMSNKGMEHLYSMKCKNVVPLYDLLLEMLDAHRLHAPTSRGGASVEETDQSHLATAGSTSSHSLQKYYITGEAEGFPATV
Procedure, shortened: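 Scintillation signal from bound radioligand was measured 18 hours after chemical addition to cell-free MCF7 protein extracts, with DMSO as baseline. Activity was scored as signal loss; compounds ran first at 25 uM in duplicate.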

[10] = NVS_IC_rCaBTZCHL: NovaScreen (NVS) Ion Channel Assay for Calcium Channel, Type L, Benzothiazepine Site (CaBTZCHL) (AID 2283337)
Procedure, shortened: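 Competitive displacement of a site-specific radioligand from rat cortex membranes, measured as signal loss against DMSO baseline by filter radiodetection after 1.5 h. Single-point 25 uM primary screen.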

[11] = target: chimpanzee Androgen Receptor (AR), AR (gene 747460) (UniProt O97775); assay: NVS_NR_cAR: NovaScreen (NVS) Nuclear Receptor Binding Assay for chimpanzee Androgen Receptor (AR) (AID 2283346);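 further: radioligand displacement from AR measured by scintillation counting in a cell-free assay; a loss of bound radioligand signal versus DMSO counts as binding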
Chain of chimpanzee Androgen Receptor (AR), AR (gene 747460) (O97775 whole entry, looked up): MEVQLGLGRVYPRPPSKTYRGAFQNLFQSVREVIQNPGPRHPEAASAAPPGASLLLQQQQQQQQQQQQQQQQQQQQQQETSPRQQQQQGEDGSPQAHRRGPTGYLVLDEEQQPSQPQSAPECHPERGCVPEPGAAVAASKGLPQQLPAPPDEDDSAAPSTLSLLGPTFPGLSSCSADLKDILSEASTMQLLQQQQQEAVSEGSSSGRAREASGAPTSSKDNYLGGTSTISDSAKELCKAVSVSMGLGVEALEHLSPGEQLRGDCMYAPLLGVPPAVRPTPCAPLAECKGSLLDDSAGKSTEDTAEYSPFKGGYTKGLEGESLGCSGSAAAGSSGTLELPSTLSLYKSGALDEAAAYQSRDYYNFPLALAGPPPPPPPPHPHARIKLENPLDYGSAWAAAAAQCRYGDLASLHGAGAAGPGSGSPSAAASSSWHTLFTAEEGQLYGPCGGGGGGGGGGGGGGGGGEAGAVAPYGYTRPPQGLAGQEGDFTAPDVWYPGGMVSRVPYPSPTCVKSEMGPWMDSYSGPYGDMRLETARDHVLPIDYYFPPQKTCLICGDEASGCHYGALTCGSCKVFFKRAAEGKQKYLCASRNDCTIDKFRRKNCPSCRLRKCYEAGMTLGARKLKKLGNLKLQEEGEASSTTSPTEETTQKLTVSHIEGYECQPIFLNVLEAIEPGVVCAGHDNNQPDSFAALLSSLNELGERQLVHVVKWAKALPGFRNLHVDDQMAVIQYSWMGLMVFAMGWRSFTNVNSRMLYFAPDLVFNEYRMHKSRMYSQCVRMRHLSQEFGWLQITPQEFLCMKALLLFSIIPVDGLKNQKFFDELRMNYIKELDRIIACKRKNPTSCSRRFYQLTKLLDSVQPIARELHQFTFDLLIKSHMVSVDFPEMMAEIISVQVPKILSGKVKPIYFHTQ
Procedure, shortened: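 Cell-free competition binding with insect-cell (Sf9/Sf21) extracted chimpanzee AR; scintillation signal from lysate at 72 h. Screened in duplicate at 25 uM, then concentration-response for actives; fitting relative to DMSO.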

[12] = target: sheep Cyclooxygenase-1 (Cox1), PTGS1 (gene 443551) (UniProt P05979); assay: NVS_ENZ_oCOX1: NovaScreen (NVS) Enzymatic Assay for sheep Cyclooxygenase-1 (Cox1) (AID 2283239);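 further: actives reduce cyclooxygenase activity so potencies are for inhibitors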
Procedure, shortened: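 COX1 from ovine seminal vesicles, activity read colorimetrically about 0.66 h after dosing. Primary screen in duplicate at 25 uM; actives retested in concentration series; loss of signal fitted versus DMSO.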

[13] = target: D(1A) dopamine receptor (Homo sapiens) (UniProt P21728); assay: NVS_GPCR_hDRD1: NovaScreen (NVS) G Protein-Coupled Receptor Assay for human Dopamine Receptor D1 (DRD1) (AID 2283269)
Chain of D(1A) dopamine receptor (Homo sapiens) (P21728 whole entry, looked up): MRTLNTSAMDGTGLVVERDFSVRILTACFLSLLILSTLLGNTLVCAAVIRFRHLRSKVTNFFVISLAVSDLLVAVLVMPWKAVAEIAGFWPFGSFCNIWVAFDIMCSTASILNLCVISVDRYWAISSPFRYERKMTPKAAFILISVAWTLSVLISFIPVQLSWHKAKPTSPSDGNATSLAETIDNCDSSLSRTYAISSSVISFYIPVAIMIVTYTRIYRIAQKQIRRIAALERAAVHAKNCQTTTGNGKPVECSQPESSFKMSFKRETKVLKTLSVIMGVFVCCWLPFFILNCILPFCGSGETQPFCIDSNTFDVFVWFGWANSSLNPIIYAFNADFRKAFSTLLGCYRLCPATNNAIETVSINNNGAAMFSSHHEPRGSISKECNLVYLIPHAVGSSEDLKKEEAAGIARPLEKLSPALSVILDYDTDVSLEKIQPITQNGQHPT
Procedure, shortened: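 Cell-free radioligand binding to human DRD1 from HEK293 membranes, read 1 h after dosing by filter-based scintillation counting. Loss of signal versus DMSO baseline marks displacement. Primary screen at 25 uM single concentration in duplicate; actives followed up in concentration series.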

[14] = target: human Matrix Metalloproteinase-9 (MMP9), MMP9 (gene 4318) (UniProt P14780); assay: NVS_ENZ_hMMP9: NovaScreen (NVS) Enzymatic Assay for human Matrix Metalloproteinase-9 (MMP9) (AID 2283190);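 further: cell-free recombinant MMP9 protease activity read by fluorescent substrate signal; active means inhibition seen as loss of fluorescence signal versus DMSO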
Chain of human Matrix Metalloproteinase-9 (MMP9), MMP9 (gene 4318) (P14780 whole entry, looked up): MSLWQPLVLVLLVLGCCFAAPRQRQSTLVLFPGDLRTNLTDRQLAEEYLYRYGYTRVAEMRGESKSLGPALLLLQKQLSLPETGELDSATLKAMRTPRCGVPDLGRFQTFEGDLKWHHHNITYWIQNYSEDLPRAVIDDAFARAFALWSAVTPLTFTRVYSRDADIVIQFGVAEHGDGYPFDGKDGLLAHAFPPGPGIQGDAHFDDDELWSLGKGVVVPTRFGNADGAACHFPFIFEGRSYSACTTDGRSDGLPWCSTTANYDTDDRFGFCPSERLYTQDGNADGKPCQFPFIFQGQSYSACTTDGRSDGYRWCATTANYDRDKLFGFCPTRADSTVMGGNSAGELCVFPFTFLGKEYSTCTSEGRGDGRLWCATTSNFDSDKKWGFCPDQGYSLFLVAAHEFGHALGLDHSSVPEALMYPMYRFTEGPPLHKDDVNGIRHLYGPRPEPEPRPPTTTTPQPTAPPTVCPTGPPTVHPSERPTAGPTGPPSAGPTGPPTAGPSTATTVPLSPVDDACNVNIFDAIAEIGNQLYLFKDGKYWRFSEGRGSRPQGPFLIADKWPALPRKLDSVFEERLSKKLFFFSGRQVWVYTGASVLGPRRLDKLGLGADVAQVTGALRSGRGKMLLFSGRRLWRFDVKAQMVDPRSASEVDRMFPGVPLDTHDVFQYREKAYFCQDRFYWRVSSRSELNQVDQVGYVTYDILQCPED
Procedure, shortened: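 Extracted enzyme, fluorescent substrate, 1 h post-dose read. Single conc 25 uM in duplicate, then concentration series for actives. Activity = signal loss relative to DMSO negative control.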

[15] = CCTE_Deisenroth_5AR_NBTE_donor: CCTE's 5alpha-reductase NanoBRET Target Engagement Assay […], Deisenroth Lab (AID 2284319; active means hit-call score of the fitted dose curve at least 0.9, where 1 is the maximum; inactive means score below 0.9); conditions: actives raise or lower the signal
Procedure, shortened: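 Donor NanoLuc luminescence at 460-20 nm is the read-out, serving artifact detection. Transiently expressed SRD5A2-NanoLuc in HEK293T; 5 h total chemical exposure, testosterone tracer added for the final 2 h; fitting bidirectional relative to DMSO baseline.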

[16] = CCTE_Deisenroth_5AR_NBTE_acceptor: CCTE's 5alpha-reductase NanoBRET Target Engagement Assay - Autofluorescence Screen, Deisenroth Lab (AID 2284321; active means hit-call score of the fitted dose curve at least 0.9, where 1 is the maximum; inactive means score below 0.9;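 further: compound fluorescence in the acceptor channel under 460 nm excitation flags autofluorescence artifacts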); conditions: actives raise or lower the signal
Procedure, shortened: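 Autofluorescence counter-screen: chemicals at an assumed nominal 100 uM in DMSO were scanned in three independent runs with 460 nm excitation. Gain or loss of acceptor signal was fitted bidirectionally against DMSO.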

[17] = system: SRD5A2 (gene 6716); assay: CCTE_Deisenroth_5AR_NBTE_ratio: CCTE's 5alpha-reductase NanoBRET Target Engagement Assay - Ratio, Deisenroth Lab (AID 2284322; active means hit-call score of the fitted dose curve at least 0.9, where 1 is the maximum; inactive means score below 0.9); conditions: actives raise or lower the signal
Procedure, shortened: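 Reverse-transfect HEK293T with pNLF1-C-SRD5A2, express 20 h. Pre-incubate cells with chemical 3 h (8-point series, 10 nM - 29.9 uM, duplicate). Add testosterone tracer, 2 h more. Add substrate/inhibitor, read donor and acceptor emission.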

[18] = target: Bile acid receptor (Homo sapiens) (UniProt Q96RI1); assay: ATG_FXR_TRANS: Attagene TRANS-FACTORIAL HepG2 Assay for Farnesoid X Receptor (FXR) (AID 2282979); conditions: HepG2 Attagene TRANS FXR-GAL4 reporter transcription;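 further: hits raise reporter mRNA above DMSO so AC50 marks FXR activation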
Chain of Bile acid receptor (Homo sapiens) (Q96RI1 whole entry, looked up, the tested form may be a part): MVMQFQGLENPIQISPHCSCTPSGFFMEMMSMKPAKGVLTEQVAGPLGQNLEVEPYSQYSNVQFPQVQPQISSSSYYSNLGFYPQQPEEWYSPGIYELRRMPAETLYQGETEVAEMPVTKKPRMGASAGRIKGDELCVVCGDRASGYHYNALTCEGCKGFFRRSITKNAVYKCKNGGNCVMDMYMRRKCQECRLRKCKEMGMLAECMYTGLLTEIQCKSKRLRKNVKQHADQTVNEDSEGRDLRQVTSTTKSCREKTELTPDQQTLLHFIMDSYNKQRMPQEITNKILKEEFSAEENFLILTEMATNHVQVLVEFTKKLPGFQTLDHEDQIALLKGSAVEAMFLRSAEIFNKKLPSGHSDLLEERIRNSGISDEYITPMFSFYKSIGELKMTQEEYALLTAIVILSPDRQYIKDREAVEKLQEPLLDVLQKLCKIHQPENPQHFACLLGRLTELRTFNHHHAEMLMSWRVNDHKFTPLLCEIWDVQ
Procedure, shortened: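 HepG2 cells were transiently transfected with GAL4-UAS reporters driven by chimeric NR-Gal4 proteins and dosed for 24 h. Reporter mRNA was quantified by RT-PCR, fluorescent labelling, HpaI digestion and capillary electrophoresis, with gain of signal scored versus DMSO.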

[19] = target: Estrogen receptor (Homo sapiens) (UniProt P03372); assay: CCTE_Deisenroth_AIME_384WELL_LUC_Active: CCTE's 384-well Estrogen Receptor Transactivation Assay with AIME metabolic competence (ERTA luciferase; metabolism positive), Deisenroth Lab (AID 2284030)
Procedure, shortened: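 Chemicals (10-point, 0.002-200 uM) were first incubated 2 hours with alginate-immobilized induced male Sprague Dawley rat liver S9. The conditioned medium was then applied to VM7Luc4E2 cells for 24 hours, with ER luciferase induction read by luminescence relative to 17beta-estradiol.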

[20] = target: Estrogen receptor (Homo sapiens) (UniProt P03372); assay: CCTE_Deisenroth_AIME_384WELL_LUC_Inactive: CCTE's 384-well Estrogen Receptor Transactivation Assay without AIME metabolic competence (ERTA luciferase; metabolism negative), Deisenroth Lab (AID 2284038);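 further: VM7Luc4E2 breast cells given medium preincubated 2 h with S9-free microspheres; hits raise estrogen receptor luciferase signal so potencies reflect agonists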
Procedure, shortened: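 Chemicals (10-point series, 0.002 - 200 uM) were incubated 2 hours with alginate-water microsphere lids lacking S9, then the conditioned medium was transferred to VM7Luc4E2 breast cells for 24 hour. Luciferase induction was read by bioluminescence, fitted upward relative to 17beta-estradiol.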

COc1cc(OC)nc(Oc2cccc(Oc3nc(OC)cc(OC)n3)c2C(=O)O)n1
outcome [1]: inactive
outcome [2]: inactive
outcome [3]: inactive

CCCOC(=O)c1ccccc1C(=O)OCCC
outcome [4]: inactive

O=C=Nc1ccccc1
AC50 [5]: 9.8 µM (active)

Oc1ccc(Cl)cc1
AC50 [6]: 12.3 µM (active)

O=C1Nc2ccc(Cl)cc2C(c2ccccc2)=NC1O (stereo not given)
AC50 [7]: 37.3 µM (active)

COc1cc(OC)c(OC)cc1C=O
outcome [8]: inactive
outcome [9]: inactive

O=C(O)CCCc1ccc(N(CCCl)CCCl)cc1
outcome [10]: inactive

Nc1ccc(Cl)c(Cl)c1
AC50 [11]: 25 µM (active)

CC(C)(C)C(=O)CCl
outcome [12]: inactive

O=[N+]([O-])C=Cc1ccccc1
AC50 [13]: 8.25 µM (active)

CN(C)CCC#N
AC50 [14]: 9.19 µM (active)

O=P(O)(Oc1ccccc1)Oc1ccccc1
outcome [15]: inactive
outcome [16]: inactive
outcome [17]: inactive

CCCC=NO
outcome [18]: inactive
outcome [19]: inactive
outcome [20]: inactive
